PubChem BioAssay AID1863 (Southern Research Specialized Biocontainment Screening …, 2009)
Out of some 300,000 compounds screened, about 480 (0.16%) were called active.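 Rule for the calls: active = inhibition over 29.93%, a cutoff 3 SD above the screen mean, later confirmed by dose response; inconclusive = inhibition over 29.93% but no dose response follow-up; inactive = inhibition at most 29.93% or unconfirmed.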 A selection follows. Results with a measured potency or affinity are listed apart. Peptide text beside a SMILES is read from it. * marks the point of attachment. Boc = CC(C)(C)OC(=O)*

assay: inhibitors of PhoP regulon expression, primary screen, Salmonella Typhimurium, GFP reporter (AID 1863);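 note: 0% = low Mg2+ inducing control and 100% = high Mg2+ repressing control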; conditions: S. Typhimurium PhoP-regulated promoter GFP reporter, 4 h; at 50 µM; hits give high values

inhibition, inactive:
COc1ccc(/C=N/Nc2cc(N(C)C)nc(N(C)C)n2)cc1 -15.8%
CC(C)(C)c1ccc(C(=O)N2CCC(C(=O)NCc3ccncc3)CC2)cc1 -6.15%
O=C(NCc1cccs1)c1cc(S(=O)(=O)N2CCCCC2)ccc1Cl 2.07%
COc1cc(C(=O)NCc2cccc3ccccc23)ccc1OCc1ccccc1 -2.04%
COc1ccc(/C(N)=N/O)c(OC)c1 -1.42%
Nc1ccc(-n2ccnc2)cc1 1.57%
CCOc1ccc(CSC(=N)N)cc1[N+](=O)[O-] 41%
COc1ccc(Br)cc1CSC(=N)N 5.81%
CCOc1ccc(Br)cc1CSC(=N)N 26.3%
CCCOc1ccc(Br)cc1CSC(=N)N 55.8%
COc1ccc(CSC(=N)N)cc1[N+](=O)[O-] 5.38%
CCCCOc1ccc(CSC(=N)N)cc1Cl 0.89%
C/C(=N\NC(=O)CNC(=O)c1ccc(F)cc1)c1ccco1 4.52%
Cc1ccc(NC(=O)N[C@@H](CC(C)C)C(=O)O)c(C)c1 -7.38%
O=C(NCc1ccccn1)Nc1ccccc1Cl -6.1%
CCN(CCN1CCCC1)C(=O)C1CCC(=O)N(CCCN2CCOCC2)C1 (stereo not given) 2.18%
CCCCCCn1c(N2CCCC2)nc2c1c(=O)[nH]c(=O)n2C 2.66%
O=C1CCCN1CCCNS(=O)(=O)c1ccccc1 10.7%
Cc1cc(C)nc(N/C(=N\S(=O)(=O)Cc2ccccc2)Nc2cccc(Cl)c2C)n1 8.54%
CC(C)(C)OC(=O)N1CCC[C@@H]1CO 1.69%
CC(C)CC(NC(=O)OC(C)(C)C)C(=O)NC(C(=O)N1CCCC1C(N)=O)C(C)C (stereo not drawn) (Boc-Leu-Val-Pro-NH2; configuration not given here) -6.98%
CCCC(=O)N1CC(=O)Nc2ccc(C)cc2C1c1ccccc1 (stereo not given) -6.57%
S=C(NCc1ccccc1)N1CCCCC1 0.84%
O=S(=O)(NCC(c1ccc2c(c1)OCO2)N1CCOCC1)c1ccc(Cl)cc1 (stereo not given) -2.72%
COc1ccc2c(c1)[n+](=O)c(C(C)=O)c(C)n2[O-] 7.33%
CC(=O)c1c(C)n([O-])c2cc(C)ccc2[n+]1=O -0.54%
O=[n+]1c2c(n([O-])c3cc(F)c(F)cc31)CCCC2 -5.91%
CC(=O)c1c(C)n([O-])c2ccc(C)cc2[n+]1=O 0.85%
Cc1ccc(NC2c3ncccc3C(=O)N2Cc2ccco2)c(C)c1 (stereo not given) -7.26%
O=C(CCSCCC(=O)N1CCCC1)N1CCCC1 0.69%
Cc1c(C)n2c(SCC(=O)NC3CCCCC3)nnc2[nH]c1=O 2.36%
CC(=O)c1c(N2CCN(c3ccc(F)cc3)CC2)nc(=S)n(Cc2ccccc2)c1C -9.08%
CCN(CC)CC(=O)Nc1ccc(-c2ccc(NC(=O)CN(CC)CC)c(OC)c2)cc1OC -5.12%
O=C(O)c1ccc(NC(=O)C(c2ccccc2)c2ccccc2)cc1 -7.69%
COc1cccc(C2c3[nH]c4ccccc4c3CCN2C(=O)Cn2cncn2)c1OC (stereo not given) -2.77%
CCN(CC)C(=O)Oc1nnc(SC(C)C)n1-c1ccc(Cl)cc1 -0.67%
O=C(Nc1nc(-c2ccccn2)cs1)c1ccc(Br)s1 8.88%
O=C(Nc1nc(-c2cccs2)cs1)c1ccc(Cl)s1 7.37%
CCOC(=O)c1c(C)[nH]c(C(=O)COC(=O)CNC(=O)c2ccccc2Cl)c1C -9.12%
Cc1occc1C(=O)NC(C)C(C)(C)C (stereo not given) 0.78%
Cc1ccccc1CSCCC(=O)NCCC1=CCCCC1 6.03%
Cn1c(=O)c(-c2ccccc2)nc2ccccc21 -3.46%
Cn1nc(-c2ccc(Cl)cc2)nc2c(=O)n(C)c(=O)nc1-2 20.5%
COc1ccccc1NCC(O)Cn1c2ccccc2c2ccccc21 (stereo not given) -3.61%
COc1ccc(CCNCC(O)Cn2c3ccccc3c3ccccc32)cc1OC (stereo not given) -4.43%
COc1ccc(NC(=O)C2=NN(C3CCS(=O)(=O)C3)C(=O)CC2)cn1 (stereo not given) 3.89%
O=C(CSc1oc(-c2cccs2)nc1S(=O)(=O)c1ccc(F)cc1)NCC1CCCO1 (stereo not given) -4.95%
CSC[C@H](NC(=O)Cc1c(C)c2cc3c(C)c(C)oc3cc2oc1=O)C(=O)N[C@@H](Cc1ccccc1)C(=O)O 5.06%
Cc1ccc(C(=O)CC(=O)c2ccccc2)cc1 6.5%
Cc1ccc(C(=O)Nc2ccccc2Sc2ccccc2)cc1 -6.94%
COc1cccc(NC(=O)CCC2CCN(C(=O)c3sccc3C)CC2)c1 -6.68%
O=C(CCNC(=O)c1ccc([N+](=O)[O-])cc1)NCCc1ccc(Cl)cc1 8.36%
COCCCn1c(=O)c2sccc2n2c(CCCC(=O)N(C)Cc3ccco3)nnc12 -1.76%
Cn1ccnc1SCC(=O)NC1CC1 6.54%
Cc1cc(Nc2cccc(F)c2)nc(NCc2ccccc2)n1 4.66%
Cc1cc(Nc2ccccc2)nc(NCc2ccccc2)n1 19.9%
Cc1[nH]c(=O)[nH]c(=O)c1S(=O)(=O)Nc1ccc(Cl)c([N+](=O)[O-])c1 5.49%
O=Cc1ccc2ccc3cccnc3c2n1 -0.13%
O=S1(=O)NC(=NCCc2ccccn2)c2ccccc21 10.3%
CCOC(=O)c1ccc2c(c1)NC(=O)C(N1CCN(c3ccc(OC)cc3)CC1)S2 (stereo not given) 8.89%
COc1ccc(N(C(=O)c2ccncc2)S(=O)(=O)c2cccs2)cc1 8.99%
Cc1ccccc1-n1c(SCC(=O)c2cc(C)n(C)c2C)nnc1-c1ccncc1 -15.5%
O=C(N/N=C/c1ccc[nH]1)c1cccc([N+](=O)[O-])c1 2.02%
O=C(N/N=C/c1ccc[nH]1)c1ccc([N+](=O)[O-])cc1 5.92%
Cn1c(CCCOc2ccc(Cl)cc2Cl)nnc1SCC(=O)Nc1ccc(F)c(Cl)c1 -2.33%
CCC(=O)c1ccc(OCC(=O)OCC(=O)c2cc(C)n(CC3CCCO3)c2C)cc1 (stereo not given) -5.94%
CCOC(=O)N1CCN(S(=O)(=O)c2ccc(C(=O)N(CCN(C)C)c3nc4ccc(Cl)cc4s3)cc2)CC1 14%
CCOc1c(Cl)cc(CNCc2ccncc2)cc1OC 2.05%
O=C(Nc1ncccc1O)C1CCN(S(=O)(=O)c2ccc3ccccc3c2)CC1 -9.16%
CCCn1c2c(c(=N)c3c1CCC3)CCCC2 -0.71%
CCn1c2c(c(=N)c3c1CCC3)CCCC2 -3.7%
CCCCCn1c2c(c(=N)c3ccccc31)CCC2 12.1%
CCCCCCCn1c2c(c(=N)c3c1CCC3)CCCC2 5.7%
CCn1c2c(c(=N)c3c1CCC3)CCC2 -5.05%
CCOC(=O)Cn1c2c(c(=N)c3ccccc31)CCC2 3.57%
CCCCn1c2c(c(=N)c3c1CCC3)CCC2 -14.8%
CCCCCCn1c2c(c(=N)c3c1CCC3)CCC2 12.9%
CCOn1c(SCC)nc2ccccc2c1=O 5.58%
CC(C)c1ccc(NC(=O)CCCN2C(=S)NC(C)(C)CC2C)cc1 (stereo not given) 3.65%
COC(=O)c1ccc(NC(=O)CN2CCN(c3ccccc3C)CC2)cc1 -8.21%
O=C(Nc1ccccc1)c1cc(S(=O)(=O)NCc2ccncc2)ccc1Cl -1.47%
CCc1c(C(=O)NNC(=S)NCC2CCCO2)csc1C (stereo not given) 8.11%
COc1ccc(OC)c(-c2csc(NC(=O)c3ccccc3F)n2)c1 -4.14%
Cc1cc(C)c2cc(C=O)c(Cl)nc2c1 3.78%
CCOC(=O)CN1CC23C=CC(O2)C(C(=O)NCc2ccc(C)cc2)C3C1=O (stereo not given) 10.7%
CC(C)CCNC(=O)C12CN(Cc3ccccc3)CC1C(c1ccc([N+](=O)[O-])cc1)=NO2 (stereo not given) 16.1%
COc1ccc(/C=C2\SC(=S)N(C(C)C(=O)NC3C=CS(=O)(=O)C3)C2=O)cc1 (stereo not given) -13.9%
CC(C(=O)N(C)C1CCS(=O)(=O)C1)N1C(=O)/C(=C/c2ccc(F)cc2)SC1=S (stereo not given) 3.59%
CC(C(=O)NC1C=CS(=O)(=O)C1)N1C(=O)/C(=C\c2ccccc2)SC1=S (stereo not given) -3.24%
CC(C(=O)NC1C=CS(=O)(=O)C1)N1C(=O)/C(=C/c2cccc(Cl)c2)SC1=S (stereo not given) 27.8%
Cc1nn(C)c(C(=O)N/N=C/c2cccc(Oc3ccccc3)c2)c1Br 8.95%
COc1ccc(CC(=O)N2CC3(C)CC2CC(C)(C)C3)cc1 (stereo not given) 1.16%
COc1ccc(F)c(CN2CCCC(CNS(=O)(=O)c3cccc4cccnc34)C2)c1 (stereo not given) -5.85%
CCCCCCn1ccc(=N)cc1 -2.46%
CCCCCCCCCCCCCCCCn1cc[n+](C)c1 22.9%
CCCC(=O)c1ccc(N2CCN(C(=O)OCC)CC2)c(F)c1 1.25%
Cc1cc([N+](=O)[O-])cc(/C=N\NC(=O)C2COc3ccccc3O2)c1O (stereo not given) -5.46%
O=C(N/N=C\c1ccc(-c2ccccc2[N+](=O)[O-])o1)C1COc2ccccc2O1 (stereo not given) 6.06%
COc1cc(/C=N\NC(=O)C2COc3ccccc3O2)cc(OC)c1O (stereo not given) -4.27%
O=C(N/N=C\c1ccc(O)c([N+](=O)[O-])c1)C1COc2ccccc2O1 (stereo not given) -12.2%
